Screening results from PubChem BioAssay.
Sampled rows, rich in hits. Any-hit rate of the full collection: about 9.3%.
SMN2 splice up: qHTS Assay for Enhancers of SMN2 Splice Variant Expression; HEK293 SMN2-luciferase splicing reporter, luminescence, 30-36 h; Potency, µM (doses to about 46.1 µM), without a hit: at the top dose activity change, positive = activation, hits mostly activators; 210,000 tested, 2.8% active; AID 1458, 2008; further: % of control where 0% means no effect; nearly all actives have a fitted effect of over 55% in size
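qHTS luciferase splicing reporter: luminescence rises when SMN2 exon 7 is included in transfected HEK293 cells. Compound exposure lasted 30-36 h at 37C, with 4.5 mM final sodium butyrate as control, followed by a ONE-Glo read.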
FLuc modulator: qHTS profiling assay for firefly luciferase inhibitor/activator using purifed enzyme and Km concentrations of substrates (counterscreen for miR-21 project) | Luciferin 4-monooxygenase (Photinus pyralis), P08659 | purified FLuc, Km substrates, luminescence inhibition | Potency, µM (series often up to 57.5 µM), for inactives: at the top dose activity change, negative = inhibition, actives largely listed as inhibitors | 360,000 tested, 6.9% active | AID 588342, 2011;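 further: plate controls were vehicle for no effect and reference inhibitor for full effect; nearly all actives have a fitted effect of over 55% in size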
Target sequence (P08659 whole entry, looked up): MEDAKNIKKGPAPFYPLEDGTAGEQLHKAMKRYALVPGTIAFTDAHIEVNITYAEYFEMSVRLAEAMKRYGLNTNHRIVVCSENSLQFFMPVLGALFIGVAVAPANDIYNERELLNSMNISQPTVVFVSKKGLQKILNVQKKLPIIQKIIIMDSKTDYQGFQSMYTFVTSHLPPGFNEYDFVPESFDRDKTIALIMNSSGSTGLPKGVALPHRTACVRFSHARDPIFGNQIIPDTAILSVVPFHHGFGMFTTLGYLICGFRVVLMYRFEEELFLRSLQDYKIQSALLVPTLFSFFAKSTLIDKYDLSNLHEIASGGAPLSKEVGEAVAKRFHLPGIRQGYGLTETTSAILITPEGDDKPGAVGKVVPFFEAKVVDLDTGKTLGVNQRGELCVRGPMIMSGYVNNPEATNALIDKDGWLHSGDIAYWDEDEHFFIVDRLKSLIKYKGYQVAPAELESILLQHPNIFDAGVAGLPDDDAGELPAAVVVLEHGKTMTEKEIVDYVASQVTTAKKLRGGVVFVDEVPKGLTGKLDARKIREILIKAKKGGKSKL
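Biochemical qHTS of compounds, final roughly 60 µM downward over six points, against 10 nM purified firefly luciferase using Km concentrations of substrates (10 uM D-luciferin, 10 uM ATP) in Tris acetate pH 7.5 buffer; luminescence output.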
ELG1 genotox: qHTS screen for small molecules that induce genotoxicity in human embryonic kidney (HEK293T) cells expressing luciferase-tagged ELG1; 330,000 tested, 1.3% active; Potency, µM (top dose mostly 46 µM), inactives show top-dose activity change, positive = activation, most hits filed as activators; AID 504466, 2011; HEK293T ELG1-luciferase reporter, luminescence, 16 h; further: % of control where 0% means no effect; nearly all actives have a fitted effect of over 60% in size
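Genotoxicity was scored as increased ELG1-luciferase reporter signal, measured by ONE-Glo luminescence (30 min, room temperature). Compound or vehicle exposure of the HEK293T reporter cells lasted 16 hr at 37°C.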
NPC1 prom act: qHTS Assay for NPC1 Promoter Activators; Potency, µM (doses to about 9.22 µM), without a hit: at the highest dose activation, most hits filed as activators; 320,000 tested, 2.4% active; AID 485313, 2010; Huh7 NPC1 promoter luciferase reporter, 24 h; further: % of control where 0% means no effect; nearly all actives have a fitted effect of over 60% in size
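NPC1 promoter–luciferase Huh7 cells; 24 h compound; luminescence.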
Rab9 prom act: qHTS Assay for Rab9 Promoter Activators | Huh7 Rab9 promoter-luciferase reporter, luminescence, 24 h | Potency, µM (doses to about 9.22 µM), without a hit: top-dose activation, negative = inhibition, actives largely listed as activators | 320,000 tested, 2.8% active | AID 485297, 2010; further: % of control where 0% means no effect; nearly all actives have a fitted effect of over 60% in size
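Luciferase signal after 10 min detection reagent at ambient indicates Rab9 promoter upregulation; stably transfected Huh7 cells were treated 24 h with compound in DMSO at 37 °C, 5% CO2.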
ELG1 repair inh: qHTS screen for small molecules that inhibit ELG1-dependent DNA repair in human embryonic kidney (HEK293T) cells expressing luciferase-tagged ELG1 | HEK293T ELG1-luciferase reporter, luminescence, 16 h; DNA damage induced by 5-fluorouridine | Potency, µM (series often up to 46.1 µM), without a hit: at the top dose activity change, negative = inhibition, most hits filed as inhibitors | 330,000 tested, 2.3% active | AID 504467, 2011; further: on the % scale 0 is the no-effect control and ±100 the full control effect; nearly all actives have a fitted effect of over 55% in size
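DMSO vehicle served as the neutral condition. Each well held 2,000 cells given 5-fluorouridine plus compound; after 16 hr at 37 °C/5% CO2, ONE-Glo was added and luciferase measured 30 min later.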
* hit, by the source's call; ? = inconclusive; . = no result given; [ ] = another dose, or the depositor's remark. The call rests on the fitted dose curve; in most records, active means well fitted curve in the direction sought with a large enough effect; inconclusive means small, poorly fitted or top-dose-only effect, or another doubt; inactive means no such curve, though single readings can be large; an effect the other way counts as inactive or inconclusive. Potency means the concentration at half of the fitted maximal effect.

SMILES	SMN2 splice up	FLuc modulator	ELG1 genotox	NPC1 prom act	Rab9 prom act	ELG1 repair inh
c1ccc2c(Nc3ccc(N4CCOCC4)cc3)nc(N3CCOCC3)nc2c1	.	-4%	-11%	-5%	0%	9.2µM*
CCN(CC)CCCNC(=O)c1nn(-c2ccccc2OC)c(=O)c2ccccc12	7%	0%	1%	-1%	-3%	13%
Cc1ccc(CN2CCc3c(OCC(=O)Nc4cc(C)ccc4C)cccc3C2=O)cc1	-28%	-9%	-5%	3%	0%	23µM*
Cc1nn(-c2ccc(Cl)cc2Cl)c(=O)c2ccccc12	-16%	6%	-1%	-7%	-1%	-12%
CC1CCN(Cc2c(O)ccc3c(=O)c(Oc4ccccc4Cl)c(C(F)(F)F)oc23)CC1	-1%	1%	.	.	.	.
CC(C)CC(=O)NNC(=S)Nc1ccc(S(N)(=O)=O)cc1	7%	-19%	-1%	-3%	3%	10%
COc1ccc(OC)c(-c2cc(C(=O)N3CCN(c4ccccc4)CC3)no2)c1	-1%	8%	-5%	-5%	-1%	-16%
c1ccc(CNc2ncnc3scc(-c4cccs4)c23)nc1	-80%	-7%	-18%	-12%	-29%	8.2µM*
CN(CCC#N)C(=O)CSc1ncnc2sc(-c3ccccc3)cc12	-22%	11µM*	-1%	16%	20%	-18%
Cc1ccc(S(=O)(=O)N(C)c2ccc(OCC(=O)Nc3cccc(-n4cnnn4)c3C)cc2)cc1	.	0%	-2%	-2%	-9%	23µM*
COC(=O)CN1C(=O)N/C(=C/c2cc(Cl)c(OC)c(OC)c2)C1=O	-12%	-8%	7%	-16%	-4%	26%
N#CC1=C(N)N(c2ccc(Cl)c(Cl)c2)C(=O)C1	3%	3%	1%	-5%	-4%	-4%
O=c1oc2ccccc2cc1-c1csc(NN=C2CCCCC2)n1	?	13µM*	14%	?	?	?
S=C(NCC1CCCO1)N1CCN(c2nc(-c3ccccc3)cs2)CC1 (centres undefined)	.	?	-10%	-3%	-26%	23µM*
COc1cc(/C=N/N=C(N)N)ccc1OCc1ccc(Cl)cc1	21%	3µM*	9.2µM*	?	?	?
CCN(CC)CC(=O)Nc1nc(-c2ccc(Cl)cc2)cs1	-2%	-19%	4%	19%	3%	0%
CCN(CC)S(=O)(=O)c1ccc(NC(=O)c2ccccn2)cc1	7%	15µM*	15µM*	?	?	?
COc1ccc(/C=N/Nc2cn[nH]c(=O)c2Cl)cc1	?	?	21µM*	18%	24%	?
CN=c1scc(-c2ccco2)n1/N=C/c1ccc(O)c(O)c1	7.9µM*	0.67µM*	?	-15%	-25%	?
CN(Cc1c(C(=O)N/N=C/c2cccc(F)c2)nnn1-c1nonc1N)C1CCCCC1	.	1%	3%	-2%	0%	16%
CCCCCC(=O)Nc1nc2ccccc2[nH]1	14µM*	13µM*	?	?	?	?
COc1ccccc1N1C(N)=NC(N)=NC12CCCCC2	.	-2%	0%	-6%	2%	-8%
Cc1c(C(c2ccccc2)c2c(C)n(C)n(-c3ccccc3)c2=O)c(=O)n(-c2ccccc2)n1C	.	0%	-1%	1%	-3%	8%
Cc1ccc2oc(-c3ccco3)nc2c1	18%	4.8µM*	?	?	?	?
CCOc1ccc2nc(NC(=O)/C=C/c3ccc4c(c3)OCO4)sc2c1	-21%	-2%	15%	-3%	-1%	28%
SMILES	SMN2 splice up	FLuc modulator	ELG1 genotox	NPC1 prom act	Rab9 prom act	ELG1 repair inh
O=C(N/N=C/C(Cl)=C/c1ccccc1)c1ccccn1	13µM*	4.8µM*	?	4µM*	1.8µM*	?
Cc1ccc(C)c(N2CCN(C(=O)C(C)n3nc(C)c4sc5ccccc5c4c3=O)CC2)c1 (centres undefined)	.	15µM*	.	.	.	.
Cc1ccccc1C(=O)NC(=S)Nc1cccc(NC(=O)C(C)C)c1	3%	?	-4%	1%	13%	-21%
CC1(C)CC2(CC(C)(C(=O)CSc3nc4ccccc4s3)OC2=O)C(=O)O1 (centres undefined)	-29%	-3%	-2%	-6%	-1%	0%
O=C(CSc1ncc(-c2ccc(F)cc2)[nH]1)Nc1cccc(O)c1	.	19µM*	-6%	1%	3%	-13%
COc1cccc(OCc2nnc(SCC(=O)N3c4ccccc4Sc4ccc(Cl)cc43)o2)c1	-32%	-2%	-2%	-4%	-8%	8%
COc1cccc(C(=O)NNC2=C(C(=O)C(F)(F)F)CCC2)c1	.	-19%	1%	-3%	4%	?
COc1ccc(C(=O)COC(=O)c2cccc(NC(=O)c3ccc(OC)c(OC)c3)c2)cc1	-2%	0.6µM*	.	.	.	.
Nc1c(Cl)ncnc1N/N=C/c1ccc2ccccc2n1	-41%	4.8µM*	?	?	?	?
CC(=O)c1ccc(N/C=C\C(=O)c2ccc(C)cc2)cc1	16µM*	1.9µM*	8.2µM*	2.5µM*	4µM*	?
Cc1ccc(Nc2nc(N)nc(CCl)n2)c(C)c1	.	11µM*	-17%	-37%	-49%	?
OC(COc1cccc2ccccc12)CN1CCN(c2ccc(Cl)cc2)CC1 (centres undefined)	.	0%	1%	-2%	-10%	11%
CCc1ccc(C(=O)CSc2ncn[nH]2)cc1	2%	17µM*	?	20%	?	?
Cc1nc(N2CCN(c3ccccn3)CC2)c2c(C)c(C(=O)Nc3ccc(Cl)cc3)sc2n1	.	-1%	-11%	-3%	0%	8.2µM*
CCOc1ncccc1C(=O)OCC(=O)c1ccccc1Br	17%	13µM*	4%	1%	0%	-9%
c1ccc2c(c1)C(=Nc1ccc(N=C3c4ccccc4-c4ccccc43)cc1)c1ccccc1-2	12%[9.22 µM]	.	.	.	.	.
COc1ccc(-c2nn(-c3ccccc3)cc2C(=O)Nc2nccs2)cc1	-5%	-5%	-17%	-5%	2%	6.5µM*
CCC(C)C(=O)Nc1nnc(-c2cccs2)s1 (centres undefined)	6%	?	?	?	3.5µM*	?
COc1ccc(C(C)C)cc1S(=O)(=O)N1CCC(C(=O)NCC2CCCO2)CC1 (centres undefined)	.	5%	-4%	2%	-3%	-6%
COc1ccc(NC(=O)Nc2ncccc2C)cc1	11µM*	11µM*	?	?	?	?
COC(=O)c1cnc(N2CCCN(S(=O)(=O)c3ccccc3)CC2)nc1C(F)(F)F	.	1%	-1%	2%	-4%	-22%
